“And” between values parts separate entries of the source, which are not always exact repeats. Identical values can stand only once.
Tests used:
[1] = tested on: HT29 RNF43 G659fs (RNF43 659mut, CRISPR-edited); experiment: cell viability activity relative to DMSO (negative = inhibition); higher = more viable cells (less growth inhibition); conditions: 5 µM; 96 h
Description: (§1)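 Broad Repurposing Library primary screen at a single dose of 5 uM. HT29 sg-Ctrl and HT29 RNF43 G659fs CRISPR-edited isogenic cells were seeded at 2500 cells/well in 384-well plates in duplicate and treated for 96 h. Viability was read by CellTiter-Glo and reported as % activity relative to DMSO, with MG132 as the positive control (negative = growth inhibition).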

[2] = tested on: HT29 sg-Ctrl (RNF43 wildtype); experiment: as above; conditions: 5 µM; 96 h
Description: as §1

Row | SMILES | cell viability activity [1] | cell viability activity [2]
1 | O=C(NC1CCNCC1)c1n[nH]cc1NC(=O)c1c(Cl)cccc1Cl | -82.8% | -83.8%
2 | O=c1[nH]c(=O)n([C@H]2C[C@H](O)[C@@H](CO)O2)cc1F | -58.1% and -58.2% | -54.2% and -63.2%
3 | CO[C@@H](C)Cn1c(=O)n(C)c2cnc3ccc(-c4cncc(C(C)(C)O)c4)cc3c21 | -81.7% | -78.6%

— the supplement of paper PMC9177965
